The values below come from PubChem BioAssay (NCI).

Test [1] in a line: NCI Yeast Anticancer Drug Screen. Data for the rad50 strain (AID 155).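 Further: 0% = growth of vehicle-only cultures of the same strain.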 The settings on record: S. cerevisiae rad50 strain growth inhibition, active compounds read high. Put shortly: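 Yeast carrying a defined DNA repair defect were exposed to test compounds, and growth was compared with vehicle-treated controls to give percent inhibition.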
Test [2] can be described thus: NCI Yeast Anticancer Drug Screen. Data for the mec2-1 strain (AID 157). The note with it: S. cerevisiae mec2-1 strain, active compounds read high. Put shortly:
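Yeast mec2-1 mutant treated with compound. Readout: growth inhibition vs vehicle controls.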

Test [3] can be described thus: NCI Yeast Anticancer Drug Screen. Data for the sgs1 mgt1 strain (AID 161).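 Further: 0% = growth of cultures given vehicle only.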 The note with it: S. cerevisiae sgs1 mgt1 strain, active compounds read high. An outline of the steps:
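Mutant yeast exposed to compound; growth scored against vehicle-only wells.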

Test [4] is described as follows: NCI Yeast Anticancer Drug Screen. Data for the cln2 rad14 strain (AID 165).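 Further: 0% = growth equal to vehicle treated cultures.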 The note with it: S. cerevisiae cln2 rad14 strain, active compounds read high. An outline of the steps: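 cln2 rad14 yeast strain; compound exposure; growth inhibition read vs vehicle controls.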
Test [5] in a line: NCI Yeast Anticancer Drug Screen. Data for the bub3 strain (AID 167). The settings on record: S. cerevisiae bub3 mutant strain, active compounds read high. An outline of the steps: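 Compounds were applied to a genetically altered yeast strain carrying a cell-cycle control defect. Growth inhibition was scored against vehicle-treated controls.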
The nature of test [6]: NCI Yeast Anticancer Drug Screen. Data for the mlh1 rad18 strain (AID 175). The note with it: S. cerevisiae mlh1 rad18 strain growth inhibition, active compounds read high. Put shortly: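 Yeast w/ defined DNA-repair lesions; compound exposure; growth vs vehicle controls → % inhibition.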
Where [7] appears, read: at 5.0 µM (retest, dose inferred, filed as 0.5).
[8] abbreviates: at 50.0 µM (retest, dose inferred, filed as 5.0).

This is part of a sample that, as a whole, favours compounds with a hit. Of some 79,000 tested, about 15% had one in any assay. Values without a mark were called inactive. Calls of active or inactive are those of the source. No stated cut-off is given here; in the data, active means growth inhibition above about 70%; inactive means the rest.

Take `Clc1ccc(CN2COc3c(ccc4cccnc34)C2)cc1`: the growth inhibition in test [1] (setting [7]) was 1%; in test [1] (setting [8]) it was 36%; in test [1] (at 50.0 µM), 97.1% (active); in test [2] (setting [7]) it was -2%; in test [2] (setting [8]) it was 65%; in test [2] (at 50.0 µM), 64.5%. Also, the growth inhibition was -1% in test [3] (setting [7]); 97% (active) in test [3] (setting [8]); 99.4% (active) in test [3] (at 50.0 µM); 1% in test [4] (setting [7]); 97% (active) in test [4] (setting [8]); 77.5% (active) in test [4] (at 50.0 µM). The growth inhibition was -4% in test [5] (setting [7]); 85% (active) in test [5] (setting [8]); 77.5% (active) in test [5] (at 50.0 µM); 2% in test [6] (setting [7]); 95% (active) in test [6] (setting [8]); 93% (active) in test [6] (at 50.0 µM).

Consider `CC(C)(C)CC(C)(C)c1ccc(O)cc1O`, for which the growth inhibition in test [1] (setting [7]) is 7%; in test [1] (setting [8]), 99% (active); in test [1] (at 50.0 µM), 99.5% (active); in test [2] (setting [7]), 7%; in test [2] (setting [8]), 99% (active); in test [2] (at 50.0 µM), 99.5% (active). The growth inhibition in test [3] (setting [7]) was -3%; in test [3] (setting [8]), 99% (active); in test [3] (at 50.0 µM) it was 99.2% (active); in test [4] (setting [7]), 2%; in test [4] (setting [8]), 98% (active); in test [4] (at 50.0 µM), 98.8% (active). Besides, the growth inhibition in test [5] (setting [7]) is 36%; in test [5] (setting [8]), 99% (active); in test [5] (at 50.0 µM), 98.8% (active); in test [6] (setting [7]), 6%; in test [6] (setting [8]), 99% (active); in test [6] (at 50.0 µM) it was 99.3% (active).

As for `Oc1cc(Cl)cc2cc(Cl)cnc12`, the growth inhibition was 99% (active) in test [1] (setting [7]); 99% (active) in test [1] (setting [8]); 86.6% (active) in test [1] (at 50.0 µM); 96% (active) in test [2] (setting [7]); 98% (active) in test [2] (setting [8]); 91.2% (active) in test [2] (at 50.0 µM). Also, the growth inhibition in test [3] (setting [7]) is 98% (active); in test [3] (setting [8]) it was 98% (active); in test [3] (at 50.0 µM), 84.8% (active); in test [4] (setting [7]), 97% (active); in test [4] (setting [8]), 96% (active); in test [4] (at 50.0 µM), 87.7% (active). For the same compound, the growth inhibition is 98% (active) in test [5] (setting [7]); 99% (active) in test [5] (setting [8]); 87.8% (active) in test [5] (at 50.0 µM); 98% (active) in test [6] (setting [7]); 99% (active) in test [6] (setting [8]); 82.3% (active) in test [6] (at 50.0 µM).

Take `Cc1ccc(-[n+]2cc([O-])on2)cc1`: the growth inhibition was -11% in test [1] (setting [7]); 15% in test [1] (setting [8]); 27.4% in test [1] (at 50.0 µM); -10% in test [2] (setting [7]); -8% in test [2] (setting [8]); 28.9% in test [2] (at 50.0 µM). Moreover, the growth inhibition in test [3] (setting [7]) was -6%; in test [3] (setting [8]), 0%; in test [3] (at 50.0 µM), -5.5%; in test [4] (setting [7]) it was -3%; in test [4] (setting [8]), -3%; in test [4] (at 50.0 µM), 64.2%. For the same compound, the growth inhibition was 10% in test [5] (setting [7]); 2% in test [5] (setting [8]); 15.6% in test [5] (at 50.0 µM); -7% in test [6] (setting [7]); 22% in test [6] (setting [8]); 28.4% in test [6] (at 50.0 µM).

For the compound `Nc1c(-c2ccc(Cl)cc2)[n+]([O-])c2ccccc2[n+]1[O-]`, the growth inhibition in test [1] (setting [7]) was -16%; in test [1] (setting [8]), 4%; in test [1] (at 50.0 µM), 19.2%; in test [2] (setting [7]) it was -8%; in test [2] (setting [8]), -10%; in test [2] (at 50.0 µM) it was 13.2%. Besides, the growth inhibition in test [3] (setting [7]) is 1%; in test [3] (setting [8]), -10%; in test [3] (at 50.0 µM), 34.4%; in test [4] (setting [7]) it was 24%; in test [4] (setting [8]), 11%; in test [4] (at 50.0 µM), 47.7%. Further, the growth inhibition is -3% in test [5] (setting [7]); 11% in test [5] (setting [8]); 8.45% in test [5] (at 50.0 µM); 15% in test [6] (setting [7]); 6% in test [6] (setting [8]); 37.2% in test [6] (at 50.0 µM).

As to `COc1ccc2nc3cc(Cl)ccc3c(Nc3ccc(O)c(CN4CCN(C)CC4)c3)c2c1`, the growth inhibition is 25% in test [1] (setting [7]); 43% in test [1] (setting [8]); 66.9% in test [1] (at 50.0 µM); 7% in test [2] (setting [7]); -11% in test [2] (setting [8]); -26.7% in test [2] (at 50.0 µM). Also, the growth inhibition in test [3] (setting [7]) was 8%; in test [3] (setting [8]), 6%; in test [3] (at 50.0 µM), 32%; in test [4] (setting [7]) it was 21%; in test [4] (setting [8]) it was 2%; in test [4] (at 50.0 µM), 27.6%. In addition, the growth inhibition in test [5] (setting [7]) is 8%; in test [5] (setting [8]), 6%; in test [5] (at 50.0 µM), -33.8%; in test [6] (setting [7]), 13%; in test [6] (setting [8]), 1%; in test [6] (at 50.0 µM) it was -2.9%.

For the compound `CC12C(=O)OC(=O)C1C1c3ccccc3C2c2ccccc21` (stereo not given), the growth inhibition is 71% (active) in test [1] (setting [7]); 99% (active) in test [1] (setting [8]); 89.7% (active) in test [1] (at 50.0 µM); 82% (active) in test [2] (setting [7]); 99% (active) in test [2] (setting [8]); 89.5% (active) in test [2] (at 50.0 µM). The growth inhibition is 26% in test [3] (setting [7]); 90% (active) in test [3] (setting [8]); 89.3% (active) in test [3] (at 50.0 µM); 51% in test [4] (setting [7]); 95% (active) in test [4] (setting [8]); 86.8% (active) in test [4] (at 50.0 µM). Besides, the growth inhibition in test [5] (setting [7]) is 54%; in test [5] (setting [8]), 90% (active); in test [5] (at 50.0 µM), 89.5% (active); in test [6] (setting [7]) it was 76% (active); in test [6] (setting [8]), 99% (active); in test [6] (at 50.0 µM) it was 88% (active).

For the compound `Cn1cnc2[nH]c(Cl)nc(=S)c21`, the growth inhibition in test [1] (setting [7]) was -1%; in test [1] (setting [8]), 2%; in test [1] (at 50.0 µM), 1.05%; in test [2] (setting [7]), 3%; in test [2] (setting [8]) it was 0%; in test [2] (at 50.0 µM) it was -8.25%. The growth inhibition was -1% in test [3] (setting [7]); 0% in test [3] (setting [8]); -0.65% in test [3] (at 50.0 µM); -6% in test [4] (setting [7]); 0% in test [4] (setting [8]); 81.1% (active) in test [4] (at 50.0 µM). Further, the growth inhibition in test [5] (setting [7]) was -1%; in test [5] (setting [8]), -4%; in test [5] (at 50.0 µM), 11.9%; in test [6] (setting [7]), -2%; in test [6] (setting [8]) it was 0%; in test [6] (at 50.0 µM), 15.6%.

Consider `CC(C)CCCC(C)C1CCC2C3CC=C4OC(=O)CCC4(C)C3CCC12C` (stereo not given), for which the growth inhibition in test [1] (setting [7]) is -11%; in test [1] (setting [8]), 88% (active); in test [1] (at 50.0 µM), 83.4% (active); in test [2] (setting [7]), -2%; in test [2] (setting [8]), 85% (active); in test [2] (at 50.0 µM), 91.8% (active). Besides, the growth inhibition in test [3] (setting [7]) was -35%; in test [3] (setting [8]) it was 93% (active); in test [3] (at 50.0 µM), 76.2% (active); in test [4] (setting [7]), -2%; in test [4] (setting [8]), 93% (active); in test [4] (at 50.0 µM), 85.2% (active). In addition, the growth inhibition in test [5] (setting [7]) is -1%; in test [5] (setting [8]), 91% (active); in test [5] (at 50.0 µM) it was 86.3% (active); in test [6] (setting [7]), -1%; in test [6] (setting [8]) it was 94% (active); in test [6] (at 50.0 µM), 90.6% (active).

For `O=C1C(c2ccc(Br)cc2)=[N+]([O-])c2ccccc21`, the growth inhibition in test [1] (setting [7]) was 9%; in test [1] (setting [8]) it was 94% (active); in test [1] (at 50.0 µM), 93.5% (active); in test [2] (setting [7]), 12%; in test [2] (setting [8]), 84% (active); in test [2] (at 50.0 µM) it was 87.3% (active). Also, the growth inhibition in test [3] (setting [7]) is 10%; in test [3] (setting [8]) it was 94% (active); in test [3] (at 50.0 µM), 93.8% (active); in test [4] (setting [7]), -4%; in test [4] (setting [8]), 47%; in test [4] (at 50.0 µM), 85.5% (active). In addition, the growth inhibition in test [5] (setting [7]) was 19%; in test [5] (setting [8]) it was 94% (active); in test [5] (at 50.0 µM), 96.4% (active); in test [6] (setting [7]) it was 11%; in test [6] (setting [8]), 91% (active); in test [6] (at 50.0 µM) it was 95.8% (active).
